# Source: PubChem BioAssay (NCATS)
# A number with no mark means an inactive call. Records with an inconclusive call do not appear. Entries that show only a call come without a potency. Active and inactive are the calls of the source. The call rests on the fitted dose curve; in most records, active means well fitted curve in the direction sought with a large enough effect; inconclusive means small, poorly fitted or top-dose-only effect, or another doubt; inactive means no such curve, though single readings can be large; an effect the other way counts as inactive or inconclusive.
# What was measured:
# [1] = biological target: Glutathione peroxidase 1 (Homo sapiens) (UniProt P07203); assay: Primary qHTS Assay for Inhibitors of Recombinant Selenoprotein Glutathione Peroxidase 1 (GPX1) (AID 1845191); further: nearly all actives have a fitted effect of over 65% in size; further: potency means the concentration at half of the fitted maximal effect
# Outline: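 GR-coupled assay: compounds preincubated 30 min at room temperature with GPX1, then reaction started with CHP; final 10 nM GPX1, 1 mM GSH, 0.5 mM CHP, 0.5 mM NADPH, 100 nM GR, 0.01% BSA, pH 7.5 Tris buffer. NADPH fluorescence (340/450 nm) read at 0 and 15 min.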
# [2] = biological target: Phospholipid hydroperoxide glutathione peroxidase GPX4 (Homo sapiens) (UniProt P36969); assay: Primary qHTS Assay for Inhibitors of Recombinant Selenoprotein Glutathione Peroxidase 4 (GPX4) (AID 1845192); further: nearly all actives have a fitted effect of over 65% in size
# Outline: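 GR-coupled assay: recombinant GPX4 preincubated 30 min with compound at room temperature; final 200 nM GPX4, 1 mM GSH, 0.5 mM cumene hydroperoxide, 0.5 mM NADPH, 100 nM GR, 0.01% BSA, pH 7.5 Tris. NADPH fluorescence (340/450 nm) read at 0 and 15 min.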
# [3] = biological target: Luciferin 4-monooxygenase (Photinus pyralis) (UniProt P08659); assay: Primary firefly luciferase (FLuc) qHTS assay for identification of artifact compounds. (AID 1845220); further: nearly all actives have a fitted effect of over 60% in size; further: potency means the concentration at half of the fitted maximal effect
# Outline: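 Enzymatic FLuc inhibition assay: compounds pre-exposed to luciferin/ATP (10 uM each) for 15 min, then purified P. pyralis enzyme at 10 nM added. Read-out: luminescence at 5 min.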
# [4] = test system: Nanoluciferase (engineered Oplophorus gracilirostris luciferase); assay: Primary Nanoluciferase (NLuc) qHTS assay for identification of artifact compounds. (AID 1845222);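 further: NLuc secreted into diluted conditioned medium of S16 cells; series mostly up to about 54 µM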
# Outline: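 S16 cell supernatant NLuc, 1:55; cpds qHTS; 15 min RT dark; Nano-Glo substrate 1:100, 5 min; luminescence; Hill fit of % inhibition.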
# [5] = Primary redox qHTS assay for identification of artifact compounds. (AID 1845223)
# Outline: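 Amplex Red (25 uM) and HRP (250 mU/mL) in HBSS, with compounds for 15 min, then 250 uM DTT for 30 min, room temperature, dark. Fluorescence 525/598 nm read; normalized to DMSO and 10 uM DA3003; Hill fit.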
# [6] = Primary fluorescence-based thiol-reactive (MSTI) qHTS assay for identification of artifact compounds. (AID 1845221);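 further: series mostly up to about 54 µM; thiol-reactive compounds lower the probe fluorescence signal; nearly all actives have a fitted effect of over 65% in size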
# Outline: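 Probe: MSTI 4 uM, PBS pH 7.4, 2% DMSO. Incubation 1 h, RT, light-protected. Readout fluorescence 525/598 nm.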
# Chain of Glutathione peroxidase 1 (Homo sapiens) (P07203 whole entry, looked up): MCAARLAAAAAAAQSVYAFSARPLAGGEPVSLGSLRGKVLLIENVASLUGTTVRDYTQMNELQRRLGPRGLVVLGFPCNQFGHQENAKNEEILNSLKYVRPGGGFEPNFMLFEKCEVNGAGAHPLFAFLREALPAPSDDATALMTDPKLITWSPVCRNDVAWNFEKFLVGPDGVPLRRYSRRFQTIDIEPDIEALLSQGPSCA
# Chain of Phospholipid hydroperoxide glutathione peroxidase GPX4 (Homo sapiens) (P36969 whole entry, looked up): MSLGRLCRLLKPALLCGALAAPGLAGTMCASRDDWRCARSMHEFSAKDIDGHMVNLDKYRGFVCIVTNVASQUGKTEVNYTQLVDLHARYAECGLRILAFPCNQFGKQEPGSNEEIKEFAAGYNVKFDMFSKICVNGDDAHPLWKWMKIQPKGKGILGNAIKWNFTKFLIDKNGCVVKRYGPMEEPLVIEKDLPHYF
Compound,Potency [1],Potency [2],Potency [3],Potency [4],Potency [5],Potency [6],"activity change, negative = thiol reactive [6]","activity, negative = inhibition [4]"
O=C1NC(Cc2ccccc2)C(=O)N2CCCC12 (centres undefined),inactive,inactive,inactive,inactive,inactive,,,
CC[C@@H](N)CNc1ccnc(-c2cc(-c3cnn(C)c3)ccc2O)n1,inactive,inactive,inactive,inactive,inactive,,,
C=C(C(=O)O)C1CCC2(C)CCC(O)C(C)(O)C2C1 (centres undefined),inactive,inactive,inactive,inactive,inactive,,,
CCN(CC)c1ccc2c(O)c(C=Nc3ccc(CC(=O)O)c(-c4c5c(nc6ccccc46)CCC(C(=O)NN)C5)c3)c(=O)oc2c1 (centres undefined),inactive,inactive,6.01 µM (active),inactive,inactive,,,
c1cn2cc(-c3ccc4cn[nH]c4c3)nc(Nc3ccc(N4CCOCC4)cc3)c2n1,inactive,inactive,0.0536 µM (active),inactive,inactive,,,
Cc1cc(C)cc(C(=O)NOCCCCCC(=O)NO)c1,inactive,inactive,inactive,inactive,inactive,,,
O=C(OCC1=CC(O)C2C=CO[C@@H](O[C@@H]3O[C@H](CO)[C@@H](O)[C@H](O)[C@H]3O)C12)c1ccccc1 (some centres undefined),inactive,inactive,inactive,inactive,inactive,,,
CC(C)CC(=O)OC1OC=C(CO[C@@H]2O[C@H](CO)[C@@H](O)[C@H](O)[C@H]2O)C2CC(O)C(O)(CO)C12 (some centres undefined),inactive,inactive,inactive,inactive,inactive,,,
COc1cc(/C=C/CO)cc(OC)c1O[C@@H]1O[C@H](CO[C@@H]2O[C@H](CO)[C@@H](O)[C@H](O)[C@H]2O)[C@@H](O)[C@H](O)[C@H]1O,inactive,inactive,inactive,inactive,inactive,,,
C=CC1C(OC2OC(CO)C(O)C(O)C2O)OC=C2C(=O)N3C(C(=O)O)Cc4c([nH]c5ccccc45)C3CC21 (centres undefined),inactive,inactive,inactive,inactive,inactive,,,
C[C@@H]1[C@H]2[C@H](O[C@@H]3O[C@H](CO)[C@@H](O)[C@H](O)[C@H]3O)OC=C(C(=O)O)[C@H]2C[C@@H]1O,inactive,inactive,inactive,inactive,inactive,,,
COC(=O)C1=CO[C@@H](O[C@@H]2O[C@H](CO)[C@@H](O)[C@H](O)[C@H]2O)[C@@H]2C(CO)=CC[C@]12O,inactive,inactive,inactive,inactive,inactive,,,
O=S(=O)(NCC1CC1)c1ccc(Nc2nccc(N3CCCc4cc(O)ccc43)n2)cc1,inactive,inactive,inactive,inactive,inactive,,,
CC(O)/C=C/C1C(C)C(O[C@@H]2O[C@H](CO)[C@@H](O)[C@H](O)[C@H]2O)C(O)CC1(C)C (some centres undefined),inactive,inactive,inactive,inactive,inactive,,,
Cc1ncc(CCCN(C)C)cc1Nc1ncc2c(n1)-c1ccc(C(F)(F)F)cc1NC(=S)C2,12.8 µM (active),inactive,inactive,inactive,inactive,,,
Nc1nc2c(c(N3CCNCC3)n1)CCC1=C2[C@@H]2CCCC[C@@H]2O1,inactive,inactive,inactive,inactive,inactive,,,
O=C(OC[C@@]1(O)CO[C@@H](O[C@H]2[C@H](Oc3ccc(O)cc3)O[C@H](CO)[C@@H](O)[C@@H]2O)[C@@H]1O)c1ccc(O)cc1,inactive,inactive,inactive,inactive,inactive,,,
CC1=CC(=O)CC(C)(C)C1CCC(C)O[C@@H]1O[C@H](CO[C@@H]2OC[C@@H](O)[C@H](O)[C@H]2O)[C@@H](O)[C@H](O)[C@H]1O (some centres undefined),inactive,inactive,inactive,inactive,inactive,,,
COC(=O)CC(C)(O)CC(=O)OCc1ccc(O[C@@H]2O[C@H](CO)[C@@H](O)[C@H](O)[C@H]2O)cc1 (some centres undefined),inactive,inactive,inactive,inactive,inactive,,,
C=C1[C@@H]2CC[C@@H]3[C@@](CCC4C(C(=O)O)(C(=O)O)C[C@@H](O[C@@H]5O[C@H](CO)[C@@H](O)[C@H](O)[C@H]5OC(=O)CC(C)C)C[C@]43C)(C2)[C@H]1O (some centres undefined),inactive,inactive,inactive,inactive,inactive,,,
Cc1cccc(C)c1-n1c(=O)c2cnc(Nc3ccc(N4CCN(C)CC4)cc3)nc2n2c3ccccc3nc12,inactive,inactive,inactive,inactive,inactive,,,
CCC1C(=O)OC23C=C[C@@H]4C(C(=O)O)=CO[C@H](O[C@@H]12)[C@@H]43 (some centres undefined),inactive,inactive,inactive,inactive,inactive,,,
O=C1CCC=CC1(O)C(=O)OCc1ccccc1O[C@@H]1O[C@H](CO)[C@@H](O)[C@H](O)[C@H]1O (some centres undefined),inactive,inactive,inactive,inactive,inactive,,,
CC1=CC(=O)C(=C(C)C)CC2C1CCC2(C)O (centres undefined),inactive,inactive,inactive,inactive,inactive,,,
C/C=C/C=C/C(=O)N1CC[C@]23c4ccccc4N[C@H]4N(C)c5cccc6c5[C@@]42CCN([C@H]6C2OC2(C)C)[C@H]13 (some centres undefined),inactive,inactive,inactive,inactive,inactive,,,
COc1cc2ncnc(Nc3ccc(O)cc3)c2cc1OC,inactive,inactive,inactive,inactive,inactive,,,

Compound,Potency [1],Potency [2],Potency [3],Potency [4],Potency [5],Potency [6],"activity change, negative = thiol reactive [6]","activity, negative = inhibition [4]"
CC1(C)CCCC2(C)C(CO)C(CO)=CCC12 (centres undefined),inactive,inactive,inactive,inactive,inactive,,,
OCC(CO[C@@H]1O[C@H](CO)[C@@H](O)[C@H](O)[C@H]1O)c1ccc2c(c1)OCO2 (some centres undefined),inactive,inactive,inactive,inactive,inactive,,,
CC(C)c1ccc2c(c1)C(=O)CC1[C@@](C)(C(=O)O)CCC[C@]21C (some centres undefined),inactive,inactive,inactive,inactive,inactive,,,
COc1cc(O)cc(C)c1C(=O)OC1C(CO)OC(OC2C(O)C(O)C(O)C(O)C2O)C(O)C1O (centres undefined),inactive,inactive,inactive,inactive,inactive,,,
OC[C@@]1(O)CO[C@@H](OC[C@H]2O[C@@H](Oc3c[nH]c4ccccc34)[C@H](O)[C@@H](O)[C@@H]2O)[C@@H]1O,inactive,inactive,inactive,inactive,inactive,,,
CC/C=C\CCO[C@@H]1O[C@H](CO[C@@H]2OC[C@H](O)[C@H](O)[C@H]2O)[C@@H](O)[C@H](O)[C@H]1O,inactive,inactive,inactive,inactive,inactive,,,
CC(O)(CC(=O)O)CC(=O)OCc1ccc(O[C@@H]2O[C@H](CO)[C@@H](O)[C@H](O)[C@H]2O)cc1 (some centres undefined),inactive,inactive,inactive,inactive,inactive,,,
CC1C(=O)CC2C3CCC(C(=O)O)C12CC3(C)CO (centres undefined),inactive,inactive,inactive,inactive,inactive,,,
Nc1nc(Nc2ccc(S(N)(=O)=O)cc2)n(C(=S)Nc2c(F)cccc2F)n1,inactive,inactive,inactive,inactive,inactive,,,
COC1C(CO)OC(n2cnc3c(=O)[nH]cnc32)C1O (centres undefined),inactive,inactive,inactive,inactive,inactive,,,
Cn1c(=O)cc(N2CCCC(N)C2)n(Cc2cc(F)ccc2C#N)c1=O (centres undefined),inactive,inactive,inactive,inactive,inactive,,,
CC(=O)CCC1=C(C)C(O[C@@H]2O[C@H](CO)[C@@H](O)[C@H](O)[C@H]2O)C(O)CC1(C)C (some centres undefined),inactive,inactive,inactive,inactive,inactive,,,
COC(=O)c1ccccc1O[C@@H]1O[C@H](CO)[C@@H](O)[C@H](O)[C@H]1O[C@@H]1O[C@@H](C)[C@H](O)[C@@H](O)[C@H]1O,inactive,inactive,inactive,inactive,inactive,,,
CC1=CC(=O)CC(C)(C)[C@@]1(O)CC[C@@H](C)O[C@@H]1O[C@H](CO)[C@@H](O)[C@H](O)[C@H]1O,inactive,inactive,inactive,inactive,inactive,,,
CC(O)/C=C/C1(O)C2(C)COC1(C)CC(O)C2 (centres undefined),inactive,inactive,inactive,inactive,inactive,,,
COc1cc(O)c2c(c1)C1=CC(O)C(O)CC1(C)OC2=O (centres undefined),inactive,inactive,inactive,inactive,inactive,,,
CC/C=C\[C@H](O)[C@H](O)C1=C(C)C(=O)[C@]2(O1)C(=O)N[C@@](OC)(C(=O)c1ccccc1)[C@@H]2O,inactive,inactive,inactive,inactive,inactive,,,
Cc1cc(NC(=O)Nc2ccc(F)c(F)c2)n(-c2ccccc2)n1,inactive,inactive,inactive,inactive,inactive,,,
CN1CCN(Cc2ccc(-c3cnc4[nH]cc(-c5ccc6[nH]ccc6c5)c4c3)cc2)CC1,inactive,inactive,6.75 µM (active),inactive,inactive,,,
COC(=O)C1=CO[C@@H](O[C@@H]2O[C@H](CO)[C@@H](O)[C@H](O)[C@H]2O)[C@H]2[C@@H]1C=C[C@@]21C=C([C@H](C)O)C(=O)O1,inactive,inactive,inactive,inactive,inactive,,,
OCc1ccc(O[C@@H]2O[C@H](CO)[C@@H](O)[C@H](O)[C@H]2O)cc1,inactive,inactive,,inactive,inactive,inactive,,
COc1c(Nc2ncc(Cl)c(N[C@H]3[C@@H](C(N)=O)[C@@H]4C=C[C@H]3C4)n2)ccc2c1CC[C@@H](N1CCOCC1)CC2,inactive,inactive,,inactive,inactive,inactive,,
CC(C)c1cccc2c(-c3ccccc3)cc(-c3ccc(-c4ccc(C(=O)O)cc4)[nH]3)nc12,inactive,inactive,inactive,inactive,inactive,,,
CCN1CCN(Cc2ccc(NC(=O)c3ccc(C)c(/C=C/c4cnc5[nH]ccc5c4OC)c3)cc2C(F)(F)F)CC1,inactive,inactive,,inactive,inactive,inactive,,
O=C1NC(Cc2c[nH]c3ccccc23)C(=O)NC1Cc1c[nH]c2ccccc12 (centres undefined),inactive,inactive,inactive,inactive,inactive,,,
CC1(C)CCC2(C(=O)OC3OCC(O)C(O)C3O)CCC3(C)C(=CCC4C5(C)CC(O)C(OC6OC(COC7OCC(O)C(O)C7O)C(O)C(O)C6O)C(C)(C)C5CCC43C)C2C1 (centres undefined),inactive,inactive,,,,,-15.2% [at 11.5 µM],0.507% [at 11.6 µM]
